Here are results for 40 sequences from the supplement of paper PMC6555819.

For the first experiment, the system named is PPARg:RXRa DBDmut IVT, anti-RXR (DBD mutation: RXRa K156A/R161A, NR concentration 270 nM, RXRa partner concentration 90 nM). The experiment can be described thus: PBM binding z-score (relative to random genomic background probes); higher = stronger binding; sequences stand for … in GC…GCGATTGACAGCGTAGAATGAAGG
The method in brief: (§1)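 Random background probes are the reference for binding z-scores. These scores derive from regression-normalized fluorescence on custom Agilent 4×180K protein-binding microarrays incubated 1 h with ligand-free nuclear receptor dimers. Binding was detected with antibodies against each partner (one per run).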
The sequence AGAATGAGGTTAAGTTCAGGGAAACAGAATACAT registered a PBM binding z-score of 3.13.

In turn, CCTACTGGACCAAGGTCATTGATCAGTCAAAGCA showed a PBM binding z-score of 2.03.

Take ATCTCTAGGTTAAGATAGTTCAGTGAATGCAAAT: the PBM binding z-score amounted to 3.33.

In turn, CAAACTAGTTCAAGAGGTCAAAGTCCGCTTCCCG had a PBM binding z-score of 2.43.

Consider CCTACTGGGCCATTCAGAGGTCAATGATCATATG, for which the PBM binding z-score is 4.08.

AGAATGGGGTTACCAAAGATCAGGGAAACGCTTG came in with a PBM binding z-score of 4.37.

For ATCGAAAGGTCCAAGGTGAGTATACCCACCCGAA, the PBM binding z-score was -0.563.

In the case of ACTCGGATGACAAAGGTCAGAGCTACGCCAGTGA, the PBM binding z-score came to 0.169.

Take AGTCAAAGTTCATCTAGGTAACATAAGATATGCT: the PBM binding z-score was 1.1.

For CCTAGTTGGTCAAGGTCACACCCGCTATAGGTAC, the PBM binding z-score stood at 2.17.

Turning to TCTAGTTGGTCACGGAGGTCACAAACGACGGGTA, the PBM binding z-score is 2.44.

Take AGAATGAGGTTAAACGTAGATCAGGGAAGAAAGT: the PBM binding z-score worked out at 6.01.

The sequence ACTTACGGCTCAACGAGGTTATAGCACGCGTATA showed a PBM binding z-score of -0.0346.

AATACAGGGTGACTAGGCCAGAGTAGGTACGAAT yielded a PBM binding z-score of 2.23.

For GCTGCTAGTTCAACTGATGGTCAGCTAAAGCTCG, the PBM binding z-score was -0.111.

For TAGCCTAGGTCATTCAGGGGCCAGCATAGAAAGC, the PBM binding z-score worked out at 2.03.

In turn, TTGCCTAGGTCATTGGGCCAGTATAGTACGCATC had a PBM binding z-score of 2.65.

AGAATGAGATTACCAAAGATCAGGGAAACGCTTG: the PBM binding z-score was -0.34.

In turn, ATCGAAAGGTCGACCAGGTGAGTATACACCGTTT came in with a PBM binding z-score of 0.539.

The sequence CCTTACGGGTTACTCCAGGTTATAGCATCGGAGT came in with a PBM binding z-score of 0.986.

For TCTGCTAGGTCAACGTTGGTCAGCTAATCTGCTA, the PBM binding z-score came to 3.92.

In the case of ATATGTAGGATAGCTGGGGTCATTCAGACTAGGC, the PBM binding z-score was found to be 3.17.

Sequence CCTAGCAGGCCAATCTAGGTCACTCAAGGCTTGA yielded a PBM binding z-score of 5.08.

Turning to CAAACTAGGTCACAGTGGTCAAAGTCCGTGCGTA, the PBM binding z-score was determined as 8.5.

As for CAAACTAGGTCACTAAAGGTCAAAGTCGAATGAC, the PBM binding z-score is 8.1.

With GCTTACGGGTCCAAGGTTATAGCATGAATAGAAT, the PBM binding z-score was 0.18.

In turn, ATATGTAGGTTATCGGGTCATACAGTTTGCGCAT returned a PBM binding z-score of 7.63.

On to TACCCTAGGTCATTCAGGGGCCAGTATAGAAAGC, for which the PBM binding z-score came out at 1.8.

For the sequence TCTTGTAGATCAACAGGAGGTTAATAAAGATCGA, the PBM binding z-score amounted to 1.38.

TCTAGTTGGTCTAAGGTCACACACTCGAAATGCG returned a PBM binding z-score of 2.2.

Regarding TAGCCTAGGTCATGGGCCAGTGTACCACGCGAAC, the PBM binding z-score is 1.74.

Sequence CCTACGGGGCCACGAAAGGTCATTGATTCAGTGA displayed a PBM binding z-score of 1.57.

Consider TCTTGTAGATCGATAGAGGTTAAGAAAGTGCGCT, for which the PBM binding z-score turned out to be 0.891.

The sequence AGAATGAGGTTACCAAAGGTCAGGGAAACGCTTG came in with a PBM binding z-score of 4.16.

In turn, CCGAGTTGGTCAAGGTCACACACGCTATAGGTAC gave a PBM binding z-score of 1.59.

ACTTACGGGTCTACGAGGTTATAGCACGCGTATA yielded a PBM binding z-score of -0.0713.

AGTCAAAGTTCAGGACGACGTAACGTAAAGCACG: the PBM binding z-score was -0.52.

Sequence CGTCCAAGGTCAGCGGGTCAGTGAAAGCGACGTG displayed a PBM binding z-score of 3.12.

ATATGTAGGTTAGCTGGGGTCCTTCAGACTAGGC gave a PBM binding z-score of 6.27.

Turning to GATATAGGGTCAGCTAGAGGCCAGAGTATGGAAA, the PBM binding z-score was 2.49.

Another experiment relates to PPARg:RXRa IVT, anti-PPARg (NR concentration 270 nM, RXRa partner concentration 90 nM). Described as above. The method in brief:
as §1
Sequence AGAATGAGGTTAAGTTCAGGGAAACAGAATACAT gave a PBM binding z-score of 3.33.

On to CCTACTGGACCAAGGTCATTGATCAGTCAAAGCA, for which the PBM binding z-score stood at 2.23.

The sequence ATCTCTAGGTTAAGATAGTTCAGTGAATGCAAAT had a PBM binding z-score of 3.25.

On to CAAACTAGTTCAAGAGGTCAAAGTCCGCTTCCCG, for which the PBM binding z-score turned out to be 2.96.

Sequence CCTACTGGGCCATTCAGAGGTCAATGATCATATG came in with a PBM binding z-score of 4.62.

For AGAATGGGGTTACCAAAGATCAGGGAAACGCTTG, the PBM binding z-score turned out to be 4.08.

On to ATCGAAAGGTCCAAGGTGAGTATACCCACCCGAA, for which the PBM binding z-score was found to be 0.666.

Turning to ACTCGGATGACAAAGGTCAGAGCTACGCCAGTGA, the PBM binding z-score is 2.58.

In turn, AGTCAAAGTTCATCTAGGTAACATAAGATATGCT registered a PBM binding z-score of 3.9.

For CCTAGTTGGTCAAGGTCACACCCGCTATAGGTAC, the PBM binding z-score was 3.67.

Turning to TCTAGTTGGTCACGGAGGTCACAAACGACGGGTA, the PBM binding z-score is 3.96.

Regarding AGAATGAGGTTAAACGTAGATCAGGGAAGAAAGT, the PBM binding z-score was 3.75.

In turn, ACTTACGGCTCAACGAGGTTATAGCACGCGTATA registered a PBM binding z-score of 0.0544.

Regarding AATACAGGGTGACTAGGCCAGAGTAGGTACGAAT, the PBM binding z-score worked out at 3.48.

GCTGCTAGTTCAACTGATGGTCAGCTAAAGCTCG yielded a PBM binding z-score of -0.512.

Regarding TAGCCTAGGTCATTCAGGGGCCAGCATAGAAAGC, the PBM binding z-score worked out at 2.78.

In the case of TTGCCTAGGTCATTGGGCCAGTATAGTACGCATC, the PBM binding z-score amounted to 3.83.

Consider AGAATGAGATTACCAAAGATCAGGGAAACGCTTG, for which the PBM binding z-score is -0.595.

ATCGAAAGGTCGACCAGGTGAGTATACACCGTTT yielded a PBM binding z-score of 2.15.

The sequence CCTTACGGGTTACTCCAGGTTATAGCATCGGAGT showed a PBM binding z-score of 0.994.

Turning to TCTGCTAGGTCAACGTTGGTCAGCTAATCTGCTA, the PBM binding z-score came out at 4.38.

For the sequence ATATGTAGGATAGCTGGGGTCATTCAGACTAGGC, the PBM binding z-score came to 2.82.

CCTAGCAGGCCAATCTAGGTCACTCAAGGCTTGA registered a PBM binding z-score of 5.19.

For the sequence CAAACTAGGTCACAGTGGTCAAAGTCCGTGCGTA, the PBM binding z-score turned out to be 9.05.

CAAACTAGGTCACTAAAGGTCAAAGTCGAATGAC displayed a PBM binding z-score of 8.98.

The sequence GCTTACGGGTCCAAGGTTATAGCATGAATAGAAT showed a PBM binding z-score of 0.338.

ATATGTAGGTTATCGGGTCATACAGTTTGCGCAT came in with a PBM binding z-score of 7.62.

As to TACCCTAGGTCATTCAGGGGCCAGTATAGAAAGC, the PBM binding z-score worked out at 3.23.

As for TCTTGTAGATCAACAGGAGGTTAATAAAGATCGA, the PBM binding z-score was found to be 0.851.

TCTAGTTGGTCTAAGGTCACACACTCGAAATGCG returned a PBM binding z-score of 3.51.

In turn, TAGCCTAGGTCATGGGCCAGTGTACCACGCGAAC registered a PBM binding z-score of 3.43.

Take CCTACGGGGCCACGAAAGGTCATTGATTCAGTGA: the PBM binding z-score stood at 2.93.

Consider TCTTGTAGATCGATAGAGGTTAAGAAAGTGCGCT, for which the PBM binding z-score worked out at 0.198.

The sequence AGAATGAGGTTACCAAAGGTCAGGGAAACGCTTG showed a PBM binding z-score of 4.54.

Take CCGAGTTGGTCAAGGTCACACACGCTATAGGTAC: the PBM binding z-score was 3.09.

In turn, ACTTACGGGTCTACGAGGTTATAGCACGCGTATA came in with a PBM binding z-score of 0.458.

For AGTCAAAGTTCAGGACGACGTAACGTAAAGCACG, the PBM binding z-score was found to be 1.54.

The sequence CGTCCAAGGTCAGCGGGTCAGTGAAAGCGACGTG registered a PBM binding z-score of 3.48.

Take ATATGTAGGTTAGCTGGGGTCCTTCAGACTAGGC: the PBM binding z-score amounted to 5.77.

Consider GATATAGGGTCAGCTAGAGGCCAGAGTATGGAAA, for which the PBM binding z-score came out at 3.12.
